From the supplement of paper PMC12669032

Key:
Assay in all cases: growth AUC relative to DMSO control (median of replicates) (fraction); higher = more growth (less inhibition), active = hit call of the paper
Details in all cases: 20 µM; 24 h;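 active = AUC reduced over 20% with Padj below 0.05 in at least 2 of 3 replicates; inactive = otherwise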
[1] = system: Akkermansia muciniphila
Summary of the method: (§1)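 Area under the growth curve was normalised to the plate median of solvent-only wells, or to row and column medians on the industrial chemical plate. Growth curves came from anaerobic gut bacterial monocultures in mGAM at 37 °C, seeded at OD600 0.05 with 20 µM compound (1% DMSO), and read at OD600 hourly for 24 h with the minimum OD set to 0. The value is the median of three biological replicates grown on separate days.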

[2] = system: Bacteroides caccae
Summary of the method: as §1

[3] = system: Bacteroides clarus
Summary of the method: as §1

[4] = system: Bacteroides dorei
Summary of the method: as §1

[5] = system: Bacteroides stercoris
Summary of the method: as §1

[6] = system: Bacteroides thetaiotaomicron
Summary of the method: as §1

[7] = system: Bacteroides uniformis
Summary of the method: as §1

[8] = system: Bifidobacterium longum subsp. longum
Summary of the method: as §1

[9] = system: Clostridium difficile
Summary of the method: as §1

[10] = system: Collinsella aerofaciens
Summary of the method: as §1

Measured: growth AUC

CCNc1nc(NC(C)C)[nH]c(=O)n1
inactive: [1] 0.993 | [2] 1 | [3] 1.02 | [4] 1.04 | [5] 0.998 | [6] 1 | [7] 1.07 | [8] 0.962 | [9] 1.05 | [10] 1.02

CCOP(=S)(OCC)Oc1ccc2c(C)c(Cl)c(=O)oc2c1
inactive: [1] 1.1 | [2] 0.952 | [3] 0.957 | [4] 0.98 | [5] 0.891 | [6] 0.934 | [7] 0.95 | [8] 0.968 | [9] 1 | [10] 1

CNC(=O)Oc1ccccc1OC(CCl)OC (stereo not given)
inactive: [1] 1.17 | [2] 0.941 | [3] 1.06 | [4] 0.955 | [5] 1.23 | [6] 1.02 | [7] 0.982 | [8] 1.02 | [9] 1.03 | [10] 1.07

CCOP(=O)(OCC)O/C(=C\Cl)c1ccc(Cl)cc1Cl
inactive: [1] 0.854 | [2] 0.982 | [3] 0.952 | [4] 0.983 | [5] 0.956 | [6] 0.962 | [7] 0.942 | [8] 0.873 | [9] 1 | [10] 1

CCOP(=S)(OCC)Oc1ccc([N+](=O)[O-])cc1
inactive: [1] 1.09 | [2] 0.963 | [3] 1 | [4] 1.02 | [5] 1.05 | [6] 0.972 | [7] 0.959 | [8] 1.03 | [9] 1 | [10] 1.03

O=P(OC(CCl)CCl)(OC(CCl)CCl)OC(CCl)CCl
inactive: [1] 1.09 | [2] 0.845 | [3] 0.999 | [4] 0.87 | [5] 1.3 | [6] 0.947 | [7] 0.868 | [8] 1.05 | [9] 0.9 | [10] 0.948

ClC1C(Cl)C(Cl)C(Cl)C(Cl)C1Cl (mixture of isomers)
inactive: [1] 0.921 | [2] 0.981 | [3] 0.932 | [4] 1.01 | [5] 0.826 | [6] 0.986 | [7] 0.916 | [8] 0.921 | [9] 0.982 | [10] 1

CC(C)C1(C)N=C(c2nc3ccccc3cc2C(=O)O)NC1=O (stereo not given)
inactive: [1] 0.971 | [2] 1.01 | [3] 1.02 | [4] 0.957 | [5] 1.03 | [6] 0.992 | [7] 1.01 | [8] 0.967 | [9] 0.958 | [10] 0.962

COc1cc(Cl)c(OC)cc1Cl
inactive: [1] 1.03 | [2] 1.04 | [3] 1 | [4] 1.04 | [5] 1.01 | [6] 1.04 | [7] 1 | [8] 0.995 | [9] 1.05 | [10] 1.11

O=S1OCC2C(CO1)C1(Cl)C(Cl)=C(Cl)C2(Cl)C1(Cl)Cl (stereo not given)
inactive: [1] 1.08 | [2] 1 | [3] 0.962 | [4] 0.999 | [5] 0.779 | [6] 0.976 | [7] 0.874 | [8] 1.04 | [9] 0.992 | [10] 0.971

ClC1=C(Cl)C(Cl)(C2(Cl)C(Cl)=C(Cl)C(Cl)=C2Cl)C(Cl)=C1Cl
inactive: [1] 1.27 | [2] 0.926 | [3] 0.93 | [4] 0.895 | [5] 0.809 | [6] 0.856 | [7] 0.875 | [8] 0.94 | [9] 1 | [10] 0.823

CCSCCSP(=S)(OC)OC
inactive: [1] 1.09 | [2] 1.02 | [3] 0.996 | [4] 0.996 | [5] 1.07 | [6] 0.992 | [7] 1.01 | [8] 1.03 | [9] 1.03 | [10] 1.09

COCc1c(F)c(F)c(COC(=O)[C@@H]2[C@@H](C=C(Cl)Cl)C2(C)C)c(F)c1F
inactive: [1] 1.07 | [2] 0.953 | [3] 1.03 | [4] 1.01 | [5] 1.29 | [6] 1.03 | [7] 0.969 | [8] 1.03 | [9] 0.994 | [10] 1

CCS(=O)(=O)Oc1ccc2c(c1)C(C)(C)CO2
inactive: [1] 0.972 | [2] 1 | [3] 0.967 | [4] 1.01 | [5] 1.01 | [6] 0.99 | [7] 1.01 | [8] 1.04 | [9] 1.03 | [10] 1.01

CCOP(=S)(OCC)Oc1cnccn1
inactive: [1] 0.892 | [2] 0.985 | [3] 0.963 | [4] 1.01 | [5] 0.979 | [6] 0.985 | [7] 0.982 | [8] 1.04 | [9] 0.974 | [10] 0.993
